# Key:
# Assay in all cases: DAPPL (digital affinity profiling via proximity ligation, sequencing); 10 mM Tris-HCl pH 7.5, 50 mM NaCl, 1 mM DTT, 4% glycerol, room temperature, 30 min; GST-TFs on glutathione beads, 16-mer random dsDNA library, 0.1% formaldehyde crosslink after washing; high values mean tight binding
# [1] = biological target: T1, FLI1 (Homo sapiens, UniProt Q01543 1-452); conditions: protein: recombinant; tags: N-terminal GST; dsDNA, one strand shown
# T1 sequence: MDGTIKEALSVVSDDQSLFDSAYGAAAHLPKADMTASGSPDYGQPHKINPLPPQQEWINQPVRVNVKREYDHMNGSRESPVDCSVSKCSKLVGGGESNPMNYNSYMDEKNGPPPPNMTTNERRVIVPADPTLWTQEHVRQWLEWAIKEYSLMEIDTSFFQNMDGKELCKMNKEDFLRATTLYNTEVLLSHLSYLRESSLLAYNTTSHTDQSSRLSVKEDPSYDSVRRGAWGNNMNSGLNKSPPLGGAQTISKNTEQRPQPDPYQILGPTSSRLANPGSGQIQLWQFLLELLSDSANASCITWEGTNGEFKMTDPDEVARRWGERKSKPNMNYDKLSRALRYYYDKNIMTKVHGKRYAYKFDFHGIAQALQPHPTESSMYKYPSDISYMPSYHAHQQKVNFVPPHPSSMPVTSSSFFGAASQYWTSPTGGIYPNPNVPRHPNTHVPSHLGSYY
# Procedure, shortened: (§1)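 The binding signal reported is, for every hexamer, its read frequency for a factor over its read frequency for the tag-only sample. Reads came from pools of yeast-expressed, GST-fused human transcription factors on glutathione beads, barcoded with DNA and mixed with that sample, which were incubated with 200 nmole of a random double-stranded 16-mer DNA library in Tris/NaCl/DTT/glycerol buffer at room temperature for 30 min. After washing, the pools were crosslinked with 0.1% formaldehyde, proximity-ligated with BsaI/T4 ligase for 1 h at 37 °C, PCR-amplified and sequenced on an Illumina NextSeq500.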
# [2] = biological target: T2, ELK1 (Homo sapiens, UniProt P19419 1-428); conditions: protein: recombinant; tags: N-terminal GST; dsDNA, one strand shown
# T2 sequence: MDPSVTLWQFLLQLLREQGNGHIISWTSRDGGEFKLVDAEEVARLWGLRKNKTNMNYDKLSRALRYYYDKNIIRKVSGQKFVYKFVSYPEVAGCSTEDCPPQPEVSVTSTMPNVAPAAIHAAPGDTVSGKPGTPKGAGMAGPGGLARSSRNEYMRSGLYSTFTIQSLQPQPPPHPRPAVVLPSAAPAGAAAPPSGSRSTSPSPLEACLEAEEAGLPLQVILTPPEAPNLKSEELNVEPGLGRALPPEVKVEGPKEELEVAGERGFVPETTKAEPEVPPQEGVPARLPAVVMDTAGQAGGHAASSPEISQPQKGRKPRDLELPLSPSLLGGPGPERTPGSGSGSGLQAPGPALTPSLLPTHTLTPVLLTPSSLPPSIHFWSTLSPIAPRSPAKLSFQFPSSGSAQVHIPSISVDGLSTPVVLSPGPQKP
# Procedure, shortened: as §1
# [3] = biological target: T3, GABPA (Homo sapiens, UniProt Q06546 1-454); conditions: protein: recombinant; tags: N-terminal GST; dsDNA, one strand shown
# T3 sequence: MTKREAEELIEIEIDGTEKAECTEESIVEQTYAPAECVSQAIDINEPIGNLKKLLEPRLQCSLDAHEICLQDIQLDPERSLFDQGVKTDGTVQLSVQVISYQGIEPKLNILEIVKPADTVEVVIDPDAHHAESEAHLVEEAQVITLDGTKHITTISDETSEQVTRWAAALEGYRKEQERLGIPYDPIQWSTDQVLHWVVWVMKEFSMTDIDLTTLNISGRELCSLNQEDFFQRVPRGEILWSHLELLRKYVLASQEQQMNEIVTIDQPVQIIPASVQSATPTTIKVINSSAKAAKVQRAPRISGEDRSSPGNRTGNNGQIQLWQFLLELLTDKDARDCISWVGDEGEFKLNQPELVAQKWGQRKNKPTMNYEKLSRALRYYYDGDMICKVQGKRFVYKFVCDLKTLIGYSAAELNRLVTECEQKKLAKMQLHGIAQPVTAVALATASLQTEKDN
# Procedure, shortened: as §1
# [4] = biological target: T4, ERG (Homo sapiens, UniProt P11308 1-479); conditions: protein: recombinant; tags: N-terminal GST; dsDNA, one strand shown
# T4 sequence: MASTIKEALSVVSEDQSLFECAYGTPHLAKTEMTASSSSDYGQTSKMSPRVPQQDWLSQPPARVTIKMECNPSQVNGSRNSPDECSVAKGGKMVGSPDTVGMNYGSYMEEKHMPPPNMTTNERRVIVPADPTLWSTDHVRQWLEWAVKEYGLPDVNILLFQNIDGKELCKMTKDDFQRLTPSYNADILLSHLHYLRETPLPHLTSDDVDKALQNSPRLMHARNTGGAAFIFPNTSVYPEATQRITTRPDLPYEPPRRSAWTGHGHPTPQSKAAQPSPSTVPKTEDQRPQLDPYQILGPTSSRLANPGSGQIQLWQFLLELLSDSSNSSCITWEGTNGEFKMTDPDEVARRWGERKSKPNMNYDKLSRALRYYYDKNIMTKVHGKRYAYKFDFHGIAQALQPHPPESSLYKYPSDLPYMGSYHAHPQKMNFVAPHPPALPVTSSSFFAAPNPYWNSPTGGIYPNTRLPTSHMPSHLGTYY
# Procedure, shortened: as §1
# [5] = biological target: ELF1 (Homo sapiens, UniProt P32519 1-619); conditions: protein: recombinant; tags: N-terminal GST; dsDNA, one strand shown
# Sequence of ELF1 (P32519 whole entry): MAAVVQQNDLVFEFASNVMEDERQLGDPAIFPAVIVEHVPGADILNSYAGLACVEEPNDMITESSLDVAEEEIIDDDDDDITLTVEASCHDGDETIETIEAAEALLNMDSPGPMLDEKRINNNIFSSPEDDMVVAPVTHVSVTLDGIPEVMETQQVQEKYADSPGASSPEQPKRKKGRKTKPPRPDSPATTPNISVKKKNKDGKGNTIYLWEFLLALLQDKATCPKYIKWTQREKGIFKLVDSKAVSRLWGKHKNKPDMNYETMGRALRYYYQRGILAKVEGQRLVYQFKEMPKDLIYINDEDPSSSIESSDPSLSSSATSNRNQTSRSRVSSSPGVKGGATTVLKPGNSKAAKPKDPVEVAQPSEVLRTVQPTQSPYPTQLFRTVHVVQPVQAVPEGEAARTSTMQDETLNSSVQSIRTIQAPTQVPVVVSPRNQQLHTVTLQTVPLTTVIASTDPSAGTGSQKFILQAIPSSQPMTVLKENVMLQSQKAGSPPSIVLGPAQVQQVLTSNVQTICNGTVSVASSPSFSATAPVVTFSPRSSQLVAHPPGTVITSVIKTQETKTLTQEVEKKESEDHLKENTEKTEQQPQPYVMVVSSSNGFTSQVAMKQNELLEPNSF
# Procedure, shortened: as §1
# [6] = biological target: T5, EHF (Homo sapiens, UniProt Q9NZC4 1-300); conditions: protein: recombinant; tags: N-terminal GST; dsDNA, one strand shown
# T5 sequence: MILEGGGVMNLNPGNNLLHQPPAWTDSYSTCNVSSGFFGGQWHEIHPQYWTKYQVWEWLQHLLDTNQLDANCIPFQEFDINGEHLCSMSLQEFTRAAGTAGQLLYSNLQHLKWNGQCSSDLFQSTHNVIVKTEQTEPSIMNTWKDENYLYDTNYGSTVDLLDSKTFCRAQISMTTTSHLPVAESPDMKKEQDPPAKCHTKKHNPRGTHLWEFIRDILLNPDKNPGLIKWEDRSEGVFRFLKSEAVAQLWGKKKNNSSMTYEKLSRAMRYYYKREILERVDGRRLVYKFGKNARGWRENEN
# Procedure, shortened: as §1
# [7] = biological target: SPI1 (Homo sapiens, UniProt P17947 1-270); conditions: protein: recombinant; tags: N-terminal GST; dsDNA, one strand shown
# Procedure, shortened: as §1
# [8] = biological target: SPIB (Homo sapiens, UniProt Q01892 1-262); conditions: protein: recombinant; tags: N-terminal GST; dsDNA, one strand shown
# Sequence of SPIB (Q01892 whole entry): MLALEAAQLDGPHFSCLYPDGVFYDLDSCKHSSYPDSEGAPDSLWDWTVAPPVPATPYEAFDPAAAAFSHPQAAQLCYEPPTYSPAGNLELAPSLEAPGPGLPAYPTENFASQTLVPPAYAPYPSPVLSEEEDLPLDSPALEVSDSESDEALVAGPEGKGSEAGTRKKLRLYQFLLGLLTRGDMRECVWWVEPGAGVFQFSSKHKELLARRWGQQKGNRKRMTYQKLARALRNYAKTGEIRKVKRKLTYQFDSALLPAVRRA
# Procedure, shortened: as §1
# [9] = biological target: T6, ELK3 (Homo sapiens, UniProt P41970 1-407); conditions: protein: recombinant; tags: N-terminal GST; dsDNA, one strand shown
# T6 sequence: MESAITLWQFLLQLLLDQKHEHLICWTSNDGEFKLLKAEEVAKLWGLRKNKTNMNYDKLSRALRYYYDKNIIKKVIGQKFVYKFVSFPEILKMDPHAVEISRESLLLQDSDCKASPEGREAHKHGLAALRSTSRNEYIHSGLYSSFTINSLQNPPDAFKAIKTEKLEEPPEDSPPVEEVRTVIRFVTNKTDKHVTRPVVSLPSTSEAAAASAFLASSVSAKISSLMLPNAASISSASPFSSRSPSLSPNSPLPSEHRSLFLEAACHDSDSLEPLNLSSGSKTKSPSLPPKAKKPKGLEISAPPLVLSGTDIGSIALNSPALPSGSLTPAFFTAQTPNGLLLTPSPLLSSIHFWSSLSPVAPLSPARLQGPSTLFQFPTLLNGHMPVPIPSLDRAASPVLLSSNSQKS
# Procedure, shortened: as §1
# [10] = biological target: T7, FEV (Homo sapiens, UniProt Q99581 1-238); conditions: protein: recombinant; tags: N-terminal GST; dsDNA, one strand shown
# T7 sequence: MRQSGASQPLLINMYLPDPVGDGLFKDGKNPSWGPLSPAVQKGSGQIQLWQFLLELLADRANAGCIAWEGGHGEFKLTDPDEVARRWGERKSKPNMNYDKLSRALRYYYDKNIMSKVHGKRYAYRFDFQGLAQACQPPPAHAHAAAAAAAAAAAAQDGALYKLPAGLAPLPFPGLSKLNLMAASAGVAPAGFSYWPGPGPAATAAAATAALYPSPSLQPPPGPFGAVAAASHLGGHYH
# Procedure, shortened: as §1
# [11] = biological target: ETV5 (Homo sapiens, UniProt P41161 1-510); conditions: protein: recombinant; tags: N-terminal GST; dsDNA, one strand shown
# Sequence of ETV5 (P41161 whole entry): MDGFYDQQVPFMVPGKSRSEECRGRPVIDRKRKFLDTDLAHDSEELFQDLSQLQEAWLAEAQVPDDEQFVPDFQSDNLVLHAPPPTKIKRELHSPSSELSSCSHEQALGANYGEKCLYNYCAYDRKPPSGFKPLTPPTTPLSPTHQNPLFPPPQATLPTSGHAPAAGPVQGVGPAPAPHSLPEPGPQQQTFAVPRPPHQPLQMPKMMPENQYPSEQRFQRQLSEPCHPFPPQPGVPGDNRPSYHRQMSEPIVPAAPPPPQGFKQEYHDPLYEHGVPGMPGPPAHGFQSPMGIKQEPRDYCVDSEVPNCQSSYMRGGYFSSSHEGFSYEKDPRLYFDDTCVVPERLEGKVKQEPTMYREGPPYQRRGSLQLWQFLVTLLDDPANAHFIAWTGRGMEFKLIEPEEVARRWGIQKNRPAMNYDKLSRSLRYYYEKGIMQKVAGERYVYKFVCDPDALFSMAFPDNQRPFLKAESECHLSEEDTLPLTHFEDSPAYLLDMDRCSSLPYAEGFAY
# Procedure, shortened: as §1
# [12] = biological target: HSF1 (Homo sapiens, UniProt Q00613 1-529); conditions: protein: recombinant; tags: N-terminal GST; chain copies: 3; dsDNA, one strand shown
# Sequence of HSF1 (Q00613 whole entry): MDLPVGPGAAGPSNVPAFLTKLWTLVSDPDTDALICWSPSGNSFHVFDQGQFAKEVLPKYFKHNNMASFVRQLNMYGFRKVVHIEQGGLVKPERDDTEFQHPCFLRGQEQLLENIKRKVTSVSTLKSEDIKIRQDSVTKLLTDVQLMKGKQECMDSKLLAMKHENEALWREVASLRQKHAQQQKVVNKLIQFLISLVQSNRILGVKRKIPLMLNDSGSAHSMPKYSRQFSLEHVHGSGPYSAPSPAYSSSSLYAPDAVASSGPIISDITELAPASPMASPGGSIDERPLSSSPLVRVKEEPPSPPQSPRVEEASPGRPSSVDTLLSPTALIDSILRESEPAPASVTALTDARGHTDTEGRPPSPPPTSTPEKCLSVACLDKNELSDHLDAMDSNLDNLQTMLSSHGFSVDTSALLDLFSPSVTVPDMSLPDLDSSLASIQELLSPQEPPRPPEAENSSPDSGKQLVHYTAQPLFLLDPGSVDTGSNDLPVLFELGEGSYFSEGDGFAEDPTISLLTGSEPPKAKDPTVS
# Procedure, shortened: as §1
# [13] = biological target: T8, SPIC (Homo sapiens, UniProt Q8N5J4 1-248); conditions: protein: recombinant; tags: N-terminal GST; dsDNA, one strand shown
# T8 sequence: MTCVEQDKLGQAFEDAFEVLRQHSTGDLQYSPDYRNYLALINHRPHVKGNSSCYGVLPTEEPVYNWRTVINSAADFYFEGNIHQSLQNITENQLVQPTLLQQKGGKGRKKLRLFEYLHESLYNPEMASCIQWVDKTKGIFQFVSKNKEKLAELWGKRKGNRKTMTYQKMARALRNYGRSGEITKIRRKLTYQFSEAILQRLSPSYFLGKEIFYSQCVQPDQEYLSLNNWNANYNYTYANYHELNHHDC
# Procedure, shortened: as §1
# [14] = biological target: ELF4 (Homo sapiens, UniProt Q99607 1-663); conditions: protein: recombinant; tags: N-terminal GST; dsDNA, one strand shown
# Sequence of ELF4 (Q99607 whole entry): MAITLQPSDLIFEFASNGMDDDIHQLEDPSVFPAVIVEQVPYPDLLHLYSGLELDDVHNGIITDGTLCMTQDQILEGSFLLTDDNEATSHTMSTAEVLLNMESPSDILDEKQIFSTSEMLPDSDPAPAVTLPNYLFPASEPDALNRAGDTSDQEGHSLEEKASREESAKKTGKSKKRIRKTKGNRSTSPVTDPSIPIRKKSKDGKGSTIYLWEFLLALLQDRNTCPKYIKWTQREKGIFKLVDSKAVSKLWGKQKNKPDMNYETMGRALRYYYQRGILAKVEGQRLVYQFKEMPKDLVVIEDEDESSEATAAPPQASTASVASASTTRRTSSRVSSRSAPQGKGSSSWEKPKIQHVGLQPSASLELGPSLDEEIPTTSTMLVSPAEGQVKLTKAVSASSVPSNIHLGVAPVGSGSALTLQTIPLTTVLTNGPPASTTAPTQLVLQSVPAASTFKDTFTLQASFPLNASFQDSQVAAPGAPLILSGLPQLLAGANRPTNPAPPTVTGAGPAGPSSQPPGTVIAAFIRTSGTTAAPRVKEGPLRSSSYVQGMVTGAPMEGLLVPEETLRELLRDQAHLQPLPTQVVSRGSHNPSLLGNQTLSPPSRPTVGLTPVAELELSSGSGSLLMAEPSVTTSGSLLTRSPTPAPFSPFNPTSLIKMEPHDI
# Procedure, shortened: as §1
# [15] = biological target: T9, ELK4 (Homo sapiens, UniProt P28324-2 1-405); conditions: protein: recombinant; tags: N-terminal GST; dsDNA, one strand shown
# T9 sequence: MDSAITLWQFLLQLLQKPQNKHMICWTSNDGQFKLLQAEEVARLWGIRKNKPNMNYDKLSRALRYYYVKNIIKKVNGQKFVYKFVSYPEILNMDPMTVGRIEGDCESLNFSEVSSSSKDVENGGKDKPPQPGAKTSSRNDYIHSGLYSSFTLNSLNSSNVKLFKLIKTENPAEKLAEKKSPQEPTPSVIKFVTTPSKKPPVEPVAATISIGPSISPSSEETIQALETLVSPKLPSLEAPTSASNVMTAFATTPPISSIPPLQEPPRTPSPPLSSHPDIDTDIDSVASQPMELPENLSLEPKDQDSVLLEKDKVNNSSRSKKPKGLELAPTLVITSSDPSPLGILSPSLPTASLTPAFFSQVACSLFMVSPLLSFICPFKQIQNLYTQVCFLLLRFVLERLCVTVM
# Procedure, shortened: as §1
# [16] = biological target: T10, ETV2 (Homo sapiens, UniProt O00321 1-342); conditions: protein: recombinant; tags: N-terminal GST; dsDNA, one strand shown
# T10 sequence: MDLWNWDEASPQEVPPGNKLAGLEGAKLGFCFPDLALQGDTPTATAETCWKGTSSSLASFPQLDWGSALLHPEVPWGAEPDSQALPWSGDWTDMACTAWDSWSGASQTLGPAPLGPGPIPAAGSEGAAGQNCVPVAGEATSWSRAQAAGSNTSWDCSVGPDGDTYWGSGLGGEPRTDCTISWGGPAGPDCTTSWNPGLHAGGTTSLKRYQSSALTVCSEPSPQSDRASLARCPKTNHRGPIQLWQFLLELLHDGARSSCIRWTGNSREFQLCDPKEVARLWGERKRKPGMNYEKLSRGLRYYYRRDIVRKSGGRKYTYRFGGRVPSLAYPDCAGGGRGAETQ
# Procedure, shortened: as §1
# [17] = biological target: T11, ELF3 (Homo sapiens, UniProt P78545 1-371); conditions: protein: recombinant; tags: N-terminal GST; dsDNA, one strand shown
# T11 sequence: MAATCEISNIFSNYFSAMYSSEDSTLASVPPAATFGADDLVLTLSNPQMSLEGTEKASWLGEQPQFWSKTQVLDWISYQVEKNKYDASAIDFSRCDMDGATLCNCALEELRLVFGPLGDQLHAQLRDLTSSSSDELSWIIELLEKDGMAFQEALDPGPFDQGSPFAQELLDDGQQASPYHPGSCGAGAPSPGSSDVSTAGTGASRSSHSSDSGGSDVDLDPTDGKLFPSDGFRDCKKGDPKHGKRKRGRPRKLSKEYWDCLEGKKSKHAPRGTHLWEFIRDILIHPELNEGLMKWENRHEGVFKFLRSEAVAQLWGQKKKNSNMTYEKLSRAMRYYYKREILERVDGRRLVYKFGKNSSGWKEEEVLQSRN
# Procedure, shortened: as §1
# [18] = biological target: CRX (Homo sapiens, UniProt O43186 1-299); conditions: protein: recombinant; tags: N-terminal GST; dsDNA, one strand shown
# Sequence of CRX (O43186 whole entry): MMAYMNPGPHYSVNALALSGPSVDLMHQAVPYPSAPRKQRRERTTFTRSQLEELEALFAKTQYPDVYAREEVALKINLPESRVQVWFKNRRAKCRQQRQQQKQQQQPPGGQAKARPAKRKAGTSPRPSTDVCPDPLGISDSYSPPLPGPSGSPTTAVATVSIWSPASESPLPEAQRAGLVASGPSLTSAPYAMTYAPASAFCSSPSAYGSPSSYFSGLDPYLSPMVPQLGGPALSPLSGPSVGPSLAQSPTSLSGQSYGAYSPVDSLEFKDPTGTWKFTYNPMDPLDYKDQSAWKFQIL
# Procedure, shortened: as §1
# [19] = biological target: ETV1 (Homo sapiens, UniProt P50549 1-477); conditions: protein: recombinant; tags: N-terminal GST; dsDNA, one strand shown
# Sequence of ETV1 (P50549 whole entry): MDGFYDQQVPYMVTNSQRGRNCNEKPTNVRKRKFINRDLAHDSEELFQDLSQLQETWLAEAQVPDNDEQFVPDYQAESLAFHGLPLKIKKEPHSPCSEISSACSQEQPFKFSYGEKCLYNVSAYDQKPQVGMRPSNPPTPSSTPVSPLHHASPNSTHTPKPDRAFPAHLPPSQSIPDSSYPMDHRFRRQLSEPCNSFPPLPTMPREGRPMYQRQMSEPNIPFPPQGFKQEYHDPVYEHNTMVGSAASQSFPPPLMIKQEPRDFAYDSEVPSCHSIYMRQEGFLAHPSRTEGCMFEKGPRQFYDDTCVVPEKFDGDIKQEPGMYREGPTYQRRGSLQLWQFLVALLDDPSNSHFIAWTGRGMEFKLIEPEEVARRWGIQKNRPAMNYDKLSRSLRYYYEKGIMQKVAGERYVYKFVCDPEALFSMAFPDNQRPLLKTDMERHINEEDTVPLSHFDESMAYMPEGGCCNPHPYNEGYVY
# Procedure, shortened: as §1
sequence,measurement,setting,value
AGTATC,binding signal,[1],"1.09 fold enrichment (6-mer frequency, TF over GST control)"
same,binding signal,[2],"1.13 fold enrichment (6-mer frequency, TF over GST control)"
same,binding signal,[3],"1.11 fold enrichment (6-mer frequency, TF over GST control)"
same,binding signal,[4],"1.08 fold enrichment (6-mer frequency, TF over GST control)"
same,binding signal,[5],"1.13 fold enrichment (6-mer frequency, TF over GST control)"
same,binding signal,[6],"1.19 fold enrichment (6-mer frequency, TF over GST control)"
same,binding signal,[7],"1.13 fold enrichment (6-mer frequency, TF over GST control)"
same,binding signal,[8],"1.2 fold enrichment (6-mer frequency, TF over GST control)"
same,binding signal,[9],"1.17 fold enrichment (6-mer frequency, TF over GST control)"
same,binding signal,[10],"1.12 fold enrichment (6-mer frequency, TF over GST control)"
same,binding signal,[11],"1.18 fold enrichment (6-mer frequency, TF over GST control)"
same,binding signal,[12],"1.03 fold enrichment (6-mer frequency, TF over GST control)"
same,binding signal,[13],"1.14 fold enrichment (6-mer frequency, TF over GST control)"
same,binding signal,[14],"1.12 fold enrichment (6-mer frequency, TF over GST control)"
same,binding signal,[15],"1.1 fold enrichment (6-mer frequency, TF over GST control)"
same,binding signal,[16],"1.26 fold enrichment (6-mer frequency, TF over GST control)"
same,binding signal,[17],"1.16 fold enrichment (6-mer frequency, TF over GST control)"
same,binding signal,[18],"1.03 fold enrichment (6-mer frequency, TF over GST control)"
same,binding signal,[19],"1.07 fold enrichment (6-mer frequency, TF over GST control)"

# Source: paper PMC7862700, “An all-to-all approach to the identification of sequence-specific readers for epigenetic DNA modifications on cytosine”
